DT40 TDP1 no CPT – qHTS for Inhibitors of human tyrosyl-DNA phosphodiesterase 1 (TDP1): qHTS in cells in absence of CPT | AID 686978, 2013 | DT40 Tdp1-/- hTDP1 cells, no CPT, ATP luminescence, 48 h | actives 15% (n = 420,000) | Potency, µM (doses to about 46.2 µM), for inactives: top-dose activity change, negative = growth inhibition, actives largely listed as inhibitors; note: potency is the fitted concentration of half-maximal effect; nearly all actives have a fitted effect of over 55% in size
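A cellular qHTS used chicken DT40 cells lacking endogenous Tdp1 but carrying stably transfected human TDP1. Compounds were applied without camptothecin, and cell growth kinetics were judged by ATP-dependent luminescence after ≥48 hr.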
IL-1B inflam inh – qHTS for Inhibitors of Inflammasome Signaling: IL-1-beta AlphaLISA Primary Screen. THP-1 LPS/ATP IL-1B secretion, AlphaLISA, 16 h; stronger effect = lower value. activity change, % at 57.5 µM. actives 4.7% (n = 360,000). AID 743279, 2014; in the data active = activity change below about -50%; inconclusive = mostly about -30% to -49%
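Secreted IL-1B measured by AlphaLISA bead assay after 16 h compound exposure of THP-1 cells; compounds (final up to 57.5 uM) added 1 h before LPS (250 ng/mL) and ATP (1.25 mM) stimulation; lower signal means less secretion.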
ELG1 DNA repair – qHTS screen for small molecules that inhibit ELG1-dependent DNA repair in human embryonic kidney (HEK293T) cells expressing luciferase-tagged ELG1; HEK293T ELG1-luciferase reporter, luminescence, 16 h; DNA damage induced by 5-fluorouridine; actives 2.3% (n = 330,000); AID 504467, 2011; Potency, µM (doses to about 46.1 µM), for the others: at the highest dose activity change, negative = inhibition, most hits filed as inhibitors; note: potency is the fitted concentration of half-maximal effect; nearly all actives have a fitted effect of over 55% in size
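5-Fluorouridine DNA damage + compound/DMSO, 2,000 cells/well, 16 h, 37 °C/5% CO2. ONE-Glo, 30 min RT, luminescence. Readout = decrease in reporter signal.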
Gal4-VP16 FLuc – VP16 counterscreen qHTS for inhibitors of ROR gamma transcriptional activity | Drosophila S2 Gal4-VP16 UAS-luciferase, luminescence, 20 h | Potency, µM (series often up to 53.6 µM), for inactives: top-dose activity, negative = inhibition, hits mostly inhibitors | actives 3.5% (n = 310,000);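 note: Gal4-VP16 expression switched on by copper sulfate through the metallothionein promoter; potency is the fitted concentration of half-maximal effect; nearly all actives have a fitted effect of over 50% in size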
TDP1 cell CPT – qHTS for Inhibitors of human tyrosyl-DNA phosphodiesterase 1 (TDP1): qHTS in cells in presence of CPT | chicken DT40 Tdp1-/-;hTDP1 cells + 20 nM CPT, ATP luminescence, 48 h | Potency, µM (doses to about 46.2 µM), for the others: top-dose activity change, negative = growth inhibition, usual class: inhibitors | actives 12% (n = 420,000) | AID 686979, 2013; note: potency is the fitted concentration of half-maximal effect; nearly all actives have a fitted effect of over 55% in size
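Chicken DT40 Tdp1-/- cells complemented with human TDP1, 400 cells/well, exposed to compounds plus 20 nM camptothecin for at least 48 h at 37 C; viability read as ATP content by CellTiter-Glo luminescence.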
RORg inh – qHTS for inhibitors of ROR gamma transcriptional activity. AID 2551, 2010. actives 5.4% (n = 310,000). Potency, µM (series often up to 53.6 µM), without a hit: at the highest dose activity change, negative = inhibition, usual class: inhibitors. Nuclear receptor ROR-gamma (Mus musculus), P51450. Drosophila S2 Gal4-RORgamma UAS-luciferase reporter, 20 h; note: potency is the fitted concentration of half-maximal effect; nearly all actives have a fitted effect of over 60% in size
Target sequence (P51450 whole entry, looked up, the tested form may be a part): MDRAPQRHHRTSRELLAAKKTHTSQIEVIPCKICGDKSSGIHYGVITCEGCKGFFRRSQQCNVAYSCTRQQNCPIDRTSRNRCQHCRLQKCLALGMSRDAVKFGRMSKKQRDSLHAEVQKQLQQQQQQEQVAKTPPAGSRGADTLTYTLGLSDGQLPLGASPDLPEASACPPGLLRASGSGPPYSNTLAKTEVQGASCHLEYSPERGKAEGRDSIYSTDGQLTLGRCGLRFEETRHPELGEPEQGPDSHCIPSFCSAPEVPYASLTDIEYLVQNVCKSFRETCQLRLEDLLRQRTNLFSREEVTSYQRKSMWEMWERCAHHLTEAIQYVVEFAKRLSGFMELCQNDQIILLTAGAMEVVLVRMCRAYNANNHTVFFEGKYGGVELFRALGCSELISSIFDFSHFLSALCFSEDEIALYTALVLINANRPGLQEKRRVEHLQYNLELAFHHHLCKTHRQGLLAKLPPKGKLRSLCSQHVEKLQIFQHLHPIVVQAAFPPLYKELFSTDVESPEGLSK
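Stable Schneider cell line, Gal4 DNA-binding domain fused to ROR gamma, UAS-luciferase. Cmpd 1 hr RT → CuSO4 700 uM final → 20 hr RT → luciferase reagent 10 min → luminescence.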
The depositor's hits bear a star; ? = inconclusive; nt = not tested or not shown; [ ] = another dose, or the depositor's remark. A selection: hits, their analogues and other compounds. The true share with any hit is near 21%. Unless noted, calls come from the whole dose curve; as a rule, active = well fitted curve in the direction sought with a large enough effect; inconclusive = small, poorly fitted or top-dose-only effect, or another doubt; inactive = no such curve, though single readings can be large; an effect the other way counts as inactive or inconclusive. % is set by controls: 0 for no effect and ±100 for the full control effect.

SMILES | DT40 TDP1 no CPT | IL-1B inflam inh | ELG1 DNA repair | Gal4-VP16 FLuc | TDP1 cell CPT | RORg inh
CN(C)CCCNc1oc(-c2ccccc2Cl)nc1S(=O)(=O)c1ccccc1 | ? | -27.5 | -16.7% | nt | ? | nt
CC(C)(C)c1cc(CNC2CS(=O)(=O)C[C@@H]2O)cc(C(C)(C)C)c1O (some centres undefined) | 16.4µM* | -1.6 | -4.9% | -12.7% | 14.6µM* | -22.1%
CC1=C(C(=O)Nc2cccnc2)C(c2ccc(C)cc2)n2nc(SCc3ccccc3F)nc2N1 (centres undefined) | -11.5% | nt | nt | nt | -3.4% | nt
c1ccc(CSc2ncnc3c2ncn3C2CCCCO2)cc1 (centres undefined) | ? | -50.3* | nt | nt | -24.9% | nt
Cc1ccc(C2CC(C(F)(F)F)n3nc(C(=O)NCc4c(C)nn(C)c4C)c(Cl)c3N2)cc1 (centres undefined) | 5.17µM* | -13.4 | 11.6µM* | ? | 4.61µM* | -4.0%
Cc1ccc(C)c(N2CCN(C(=O)CN3C(=S)NC(C)(C)CC3C)CC2)c1 (centres undefined) | 23.1µM* | -3.2 | ? | ? | 23.1µM* | 7.94µM*
Cc1ccc2nc(-c3ccsc3)c(Nc3ccccc3C)n2c1 | 7.31µM* | nt | nt | nt | 6.51µM* | nt
CN(CC(=O)Nc1sc2c(c1C#N)CCCCC2)Cc1nc2ccccc2c(=O)[nH]1 | 18.4µM* | -6.2 | 23.1µM* | -3.6% | ? | 12.6µM*
CC(C)n1ncc2c(C(=O)Nc3cccc(S(=O)(=O)N(C)C)c3)cc(C3CC3)nc21 | 9.2µM* | nt | 20.6µM* | nt | 18.4µM* | nt
CCC(=O)NC(=S)N1CCN(c2ccc([N+](=O)[O-])cc2Cl)CC1 | ? | -5.8 | ? | 15.8µM* | ? | 3.98µM*
CCCS(=O)(=O)N1CCCC(C(=O)Oc2ccc(OC)cc2)C1 (centres undefined) | -26.7% | 22.4 | -4.0% | 5.1% | -7.4% | -17.4%
CCCCCCCCN1C(=O)[C@H](CC(=O)NCCCN2CCCC2=O)C[C@@]2(C(=O)OCC)CCCC=C12 | ? | -12.2 | nt | nt | ? | nt
COc1ccc(CCN(C)Cc2nc(-c3cnccn3)no2)cc1OC | 18.4% | -12.1 | -5.8% | -0.9% | -0.1% | 5.1%
CCC1CN(Cc2cn[nH]c2-c2ccc(F)cc2)Cc2cc(OC)ccc2O1 (centres undefined) | 20.6µM* | nt | nt | nt | ? | nt
Cc1ccc(C(=O)Nc2cccc(C(O)c3ccccc3)c2)cc1 (centres undefined) | ? | -51.5* | nt | nt | -25.9% | nt
Cn1nc(C(C)(C)C)cc1C(=O)N1CCCCC1c1cc(C(=O)NCc2ccccc2)no1 (centres undefined) | 10.3µM* | 0.0 | nt | nt | 10.3µM* | nt
COc1ccccc1/C=C/CN1CCCC(CO)(CCc2ccccc2)C1 (centres undefined) | ? | -93.9* | -28.0% | -7.8% | 20.6µM* | -9.2%
CCOc1ccc(C2C(C(=O)OC)=CN(C(C)c3ccccc3)C=C2C(=O)OC)cc1 (centres undefined) | 20.6µM* | -8.7 | -11.1% | -12.4% | ? | 1.3%
CCOC(=O)c1c(C)[nH]c(CCC(=O)NCc2ccc(F)cc2)c1C | ? | nt | nt | nt | -26.1% | nt
CCCc1cc(=O)oc2cc(C)cc(O)c12 | 18.4µM* | -19.6 | -19.0% | -11.6% | ? | 37.8%
Cc1ccc(-c2ccccc2NC(=O)C2C3C=CC(C3)C2C(=O)O)o1 (centres undefined) | -18.8% | 3.9 | 6.0% | 4.47µM* | -27.9% | 4.47µM*
Cc1ccc(C(=O)NCC(c2ccco2)N2CCc3ccccc32)cc1 (centres undefined) | 13µM* | ? | -11.2% | nt | 10.3µM* | nt
COc1cc(CNC(=O)Nc2nc(C(N)Cc3ccc(Cl)cc3)cs2)cc(OC)c1OC (centres undefined) | 18.4µM* | -74.1* | nt | nt | ? | nt
OC[C@@H]1CN(Cc2ccccc2)C[C@H](n2cnc3c(N4CCN(c5ccccc5)CC4)ncnc32)O1 | ? | -5.6 | nt | nt | ? | nt
Cc1cc(C)c2cc(C#N)c(N3CCCN(C(=O)c4cnccn4)CC3)nc2c1 | 18.4µM* | -2.6 | 4.8% | 2.9% | -7.8% | 3.0%
SMILES | DT40 TDP1 no CPT | IL-1B inflam inh | ELG1 DNA repair | Gal4-VP16 FLuc | TDP1 cell CPT | RORg inh
COC(=O)c1cnn2c(C)c(Cc3c(C)cc(C)cc3C)c(C)nc12 | -19.8% | nt | nt | nt | ? | nt
COc1ccc(Oc2ncc3nc(C)c(=O)n(CCC#N)c3n2)cc1 | -29.7% | nt | nt | 1.6% | 7.6% | 1.6%
Cc1onc(-c2ccccc2)c1C(=O)NC1CCC(C)CC1 (centres undefined) | ? | 34.3 | 1.9% | nt | 13µM* | nt
CCCNC(=O)c1ccccc1NS(=O)(=O)c1ccc(OC)c(OC)c1 | 1.5% | 2.5 | 7.1% | 4.9% | 2.0% | -10.6%
CCOC(=O)[C@]12CCCC=C1N(CCc1ccc(OC)c(OC)c1)C(=O)[C@H](CC(=O)NCCCCc1ccccc1)C2 | 16.4µM* | -56.9* | nt | nt | ? | nt
CCc1c(C(=O)N/N=C/c2sccc2C)nnn1-c1nonc1N | -13.4% | -9.2 | ? | 10µM* | -26.7% | 10µM*
Cc1cc(C)cc(N(CCC#N)C(=O)CSC2=Nc3ccccc3C3CC=NN23)c1 (centres undefined) | ? | -90.6* | ? | 5.6% | 20.6µM* | -2.1%
Cc1c(C(=O)NCCN2CCOCC2)oc2ccccc12 | -22.5% | 0.0 | ? | 5.0% | -6.6% | 8.6%
COc1ccc(C(=O)NCC(c2ccco2)N(C)C)cc1S(=O)(=O)NCc1ccc(Cl)cc1 (centres undefined) | -33.9% | 2.9 | -6.1% | nt | -13.8% | nt
COc1ccc(OC)c(N2C(=O)c3ccccc3C2c2nnnn2-c2ccc3c(c2)OCCO3)c1 (centres undefined) | ? | 6.7 | nt | nt | ? | nt
CCOC(=O)c1c(C)[nH]c(CCC(=O)NCc2ccc(OC)cc2OC)c1C | 16.4µM* | nt | nt | nt | ? | nt
COc1cccc(CNC(=O)c2oc3ccc4c(c3c2C)C(=O)CC(C)(C)O4)c1OC | 16.4µM* | nt | nt | nt | ? | nt
COc1ccc(OC)c(C(=O)N(Cc2cc3cccc(C)c3nc2N2CCC(O)CC2)C2CC2)c1 | ? | nt | nt | nt | 3.9%[9.04 µM] | nt
CN(CC(=O)Nc1cccc(F)c1)C(=O)c1cc(-c2cccs2)nn1-c1ccccc1 | 16.4µM* | -6.3 | ? | nt | ? | nt
CCOc1ccc(NCC(=O)Nc2ccc(C)cc2C)cc1 | -15.6% | -20.7 | -13.0% | 13.9% | -8.9% | 9.6%
c1ccc(OCCOc2cccc3cccnc23)cc1 | -28.1% | -22.6 | ? | 29.0% | -15.1% | -20.3%
CC(C)(C)NC(=O)C(c1ccccc1F)n1c(=O)c(-c2cc3ccccc3[nH]2)nc2ccccc21 (centres undefined) | 13µM* | 4.2 | nt | nt | ? | nt
Cc1nnc(SCC(=O)Nc2ccccc2)[nH]c1=O | -9.7% | -6.0 | 3.0% | -11.2% | -0.6% | -16.2%
